# Laboratory results reported in PubChem BioAssay (NCI).
# This is part of a sample that, as a whole, favours compounds with a hit. Of some 83,000 tested, about 20% had one in any assay.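 Percent growth is the endpoint: 0 to 100 indicates growth inhibition (40 means 60% inhibition), 0 means no net growth, and negative values indicate cell death.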 The source made the active and inactive calls. How the source made its calls: active means growth percent below 10; inactive means the rest.
# Tested on: HL-60(TB) leukemia
# Assay: NCI-60 one-dose screen, 48 h (100 = growth as untreated, 0 = no growth, -100 = all killed)
# Conditions: 10 µM unless noted
row,Structure (SMILES),growth
1,O=C(N/N=C/c1ccc([N+](=O)[O-])cc1)c1ccc(Br)o1,123% (inactive)
2,Cc1[nH]n(C(N)=S)c(=O)c1N=Nc1ccc(S(=O)(=O)Nc2ccncn2)cc1,103% (inactive)
3,COc1cc(/C(C#N)=C/c2ccc3c(c2OC)OCO3)cc2c1OCO2,26.9% (inactive)
4,C=C1C(=O)O[C@H]2[C@H]1CC/C(CNC(=O)/C1=C/CC[C@@]3(C)O[C@H]3[C@H]3OC(=O)C(=C)[C@@H]3CC1)=C\CC[C@@]1(C)O[C@@H]21,57.4% (inactive)
5,O=C(Nc1ccc(F)cc1)Nc1ccccc1CNc1nc(Nc2ccc(OCCN3CCCC3)cc2)ncc1Cl,-39.6% (active)
6,N#Cc1ccc(NC(=O)c2sc3nc4c(cc3c2N)C(=O)CCC4)cc1,81% (inactive)
7,C=C1C(=O)O[C@H]2[C@H]1CC/C(COC(=O)OCCCCCOC(=O)OC/C1=C/CC[C@@]3(C)O[C@H]3[C@H]3OC(=O)C(=C)[C@@H]3CC1)=C\CC[C@@]1(C)O[C@@H]21,-23.1% (active)
8,CCN(CC)CCNc1ccc([N+](=O)[O-])c2sc3ccccc3c(=O)c12,17% (inactive)
9,Cc1ccc(Cc2cnc(NC(=O)/C=C/c3ccc(C)o3)s2)cc1,-33% (active)
10,O=C(Cc1n[nH]c(=O)c2ccccc12)OCc1c(Cl)cccc1Cl,33.7% (inactive)
11,O=C(Nc1ccc(-n2cc(-c3ccncc3)c(-c3ccc(O)c(Cl)c3)n2)cc1)c1cc(C(F)(F)F)cc(C(F)(F)F)c1,84.4% (inactive)
12,O=C(c1nc2ccccc2[nH]1)C1C(c2ccc(Br)cc2)C2CC3CCCC[C@H]3N2[C@@]12C(=O)Nc1cc(Cl)ccc12 (stereo not given in full),12.4% (inactive)
13,Oc1ccc(/C=C/c2ccc(O)cc2)cc1,43.6% (inactive)
14,CCOC(=O)c1nn(C2CCCCO2)c2ccc(NC(=O)CN3CCCC3)cc12 (stereo not given),97.4% (inactive)
15,COc1ccc2c(c1)O/C(=C\c1cccc(OCC(=O)Nc3nc4ccccc4s3)c1)C2=O,40.7% (inactive)
16,CCOC(=O)c1ccc(N(CCC(=O)O)C(C)=O)cc1,117% (inactive)
17,Cc1noc(C)c1-c1cc(O)cc(C(O)c2ccccc2)c1 (stereo not given),10% (inactive)
18,Cc1ccc(-c2nc3c(c(-c4ccccc4)nn3-c3ccccc3)c(-c3ccc(O)cc3)c2C#N)cc1,33% (inactive)
19,COc1ccc(C(=O)COc2cccc(/C=C3\CSc4ccccc4C3=O)c2)cc1,-55.5% (active)
20,CC(C)=CCNc1ncnc2c1ncn2C1OC(COP(=O)(O)O)C(O)C1O (stereo not given),-38.4% (active)

row,Structure (SMILES),growth
1,CC[C@H](CO)Nc1nc(NCc2ccccc2)n2ncc(C(C)C)c2n1,-38.2% (active)
2,CCCN1C(=O)/C(=c2\sc3n(c2=O)C2C(NN=3)N(CC)C(=O)N2CC)c2ccccc21 (stereo not given),-40.8% (active)
3,CCOC(=O)CNN,113% (inactive)
4,NC1(C(=O)O)CSSC1,4.59% (active)
5,COc1ccc2c(c1)CCNC21C(=O)Nc2c(Br)cc(Br)cc21 (stereo not given),117% (inactive)
6,O=C(Cc1ccc(F)c(Cl)c1)Nc1cc(C2(C(F)(F)F)CC2)nn1CC1CCCCC1,14.8% (inactive)
7,CC[C@H](Nc1ncnc(N)c1C(N)=O)c1nc2cccc(NCc3ccc(C(=O)NO)cc3)c2c(=O)n1-c1ccccc1,126% (inactive)
8,COc1ccc2sc(-n3nc4nc5n(c(=O)c4c3N)-c3ccccc3Sc3ccccc3-5)nc2c1,66.6% (inactive)
9,COc1cc(Nc2ccnc(NCCNc3ccnc4cc(Cl)ccc34)n2)cc(OC)c1,11.9% (inactive)
10,CCCCCOC(=O)Nc1nc(=O)n(C2O[C@H](C)[C@@H](O)[C@H]2O)cc1F (stereo not given in full),92.8% (inactive)
11,CCOC(=O)c1ccc(NCCC(=O)O)cc1,96.4% (inactive)
12,NS(=O)(=O)c1ccc(C(=O)NN2C(=O)c3ccccc3C2=O)cc1,103% (inactive)
13,O=C(Nc1nc(-c2ccc(Br)cc2)cs1)c1cc(-c2ccc(Br)cc2)nc2ccc(Cl)cc12,96.6% (inactive)
14,COc1cc(CCn2nnc3c(Nc4ccc(N5CCOCC5)cc4)ncnc32)cc(OC)c1,106% (inactive)
15,COc1ccc2nc(-c3ccccc3)cc(C(C)=O)c2c1,84.8% (inactive)
16,O=c1cc/c(=N\Nc2ccccc2)c(=O)/c1=N/Nc1ccccc1,138% (inactive)
17,Cc1ccc(-c2cc(-c3nnc(SCC(=O)c4ccccc4)o3)c3ccccc3n2)cc1,103% (inactive)
18,CC1=CN2C(=O)C3C4=C(CCCC4)SC3N=C2CN1c1c(C)cccc1C (stereo not given),-9.4% (active)
19,CC(=O)OCCCCCNc1ccccc1,76.3% (inactive)
20,C=C[Si](OC(C)=O)(OC(C)=O)OC(C)=O,94.3% (inactive)
